# Bioassay records deposited in PubChem BioAssay by The Scripps Research Institute Molecular Screening Center.
# HGIII-sPLA2 inh – human group III sPLA2 inhibitors, primary screen, biochemical, QFRET, BODIPY PC-A2 liposome substrate; QFRET BODIPY PC-A2 liposome hydrolysis, fluorescence; inhibition, % at 12.2 µM; hit rate 0.56% among 370,000; AID 743126, 2013;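 active = inhibition above mean plus 3 SD of compounds lying within the high and low control bounds, cut at about 19% in these data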
# Target sequence (Q9NZ20 whole entry, looked up): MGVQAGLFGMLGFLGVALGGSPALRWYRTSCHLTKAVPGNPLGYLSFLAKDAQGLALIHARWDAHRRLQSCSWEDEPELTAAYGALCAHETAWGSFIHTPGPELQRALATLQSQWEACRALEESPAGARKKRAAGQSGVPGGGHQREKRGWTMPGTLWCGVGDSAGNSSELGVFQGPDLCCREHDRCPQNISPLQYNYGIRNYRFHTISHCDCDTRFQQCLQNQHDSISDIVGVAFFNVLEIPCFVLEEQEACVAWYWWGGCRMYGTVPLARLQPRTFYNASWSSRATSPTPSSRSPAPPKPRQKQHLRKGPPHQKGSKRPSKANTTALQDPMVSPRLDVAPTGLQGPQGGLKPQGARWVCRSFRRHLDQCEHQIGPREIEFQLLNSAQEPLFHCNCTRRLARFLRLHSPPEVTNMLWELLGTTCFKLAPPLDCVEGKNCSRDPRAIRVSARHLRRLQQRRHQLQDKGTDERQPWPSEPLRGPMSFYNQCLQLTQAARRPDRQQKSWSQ
# MsrA inhibitor – bovine MsrA enzyme inhibitors, primary screen, biochemical, absorbance, HTS; Methionine sulfoxide reductase A (Bos taurus); purified bovine MsrA, absorbance read-out; inhibition, % at 15.5 µM; hit rate 0.75% among 360,000; AID 651718, 2012
# rCAG RNA binder – binders of r(CAG) RNA repeats, primary screen, biochemical, fluorescence. r(CAG) RNA repeat, TO-PRO-1 dye displacement fluorescence. inhibition, % at 3 µM. hit rate 1.3% among 370,000;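 active = inhibition above the plate cutoff, the mean of all test compounds on that plate plus 3 SD, cut at about 35% in these data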;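 note: higher means more dye released from RNA so lower well fluorescence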
# MsrA act – bovine MsrA enzyme activators, primary screen, biochemical, absorbance, HTS | Methionine sulfoxide reductase A (Bos taurus) | purified bovine MsrA, absorbance read-out | activation, % at 10.6 µM | hit rate 0.3% among 360,000; in the data active = activation above about 7.5%
# MsrA act confirm – bovine MsrA activators, retest, confirmation, biochemical, absorbance, HTS. shares compounds with MsrA act. purified bovine MsrA, absorbance read-out. activation, % at 10.6 µM. hit rate 12% among 1,000. AID 602270, 2012; in the data active = activation above about 4%;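 note: enzyme coupled to thioredoxin and thioredoxin reductase with NADPH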
# MsrA conf – bovine MsrA inhibitors, retest, confirmation, biochemical, absorbance, HTS; shares compounds with MsrA inhibitor; purified bovine MsrA, absorbance read-out; inhibition, % at 15.5 µM; AID 651822, 2012; hit rate 41% among 2,300;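 note: coupled to thioredoxin reductase with NADPH and selenocystamine and DMSO as substrate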
# Hits are given with their value; i = inactive; nt = no result given. Compounds with a hit are over-represented: about 2.8% of the library has one in this group of screens. Cut-off read from the data, not from the text of the source, unless noted: active = inhibition above about 4.5%; inactive = the rest.
SMILES,HGIII-sPLA2 inh,MsrA inhibitor,rCAG RNA binder,MsrA act,others
CCCC(=O)NC1=C(N2CC2)C(=O)C(NC(=O)CCC)=C(N2CC2)C1=O,i,4.7,i,i,MsrA conf=i
Cn1c(O)c(C=Nc2ccccc2)c(=O)n(C)c1=O,i,5.1,i,i,MsrA conf=4.8
CC(C)c1cccc(C(C)C)c1OCCn1ccnc1,i,i,i,14,MsrA act confirm=i
COc1ccc(-c2cc(-c3ccccc3)[n+](C)c(-c3ccccc3)c2)cc1,i,4.8,i,i,
N#CCCn1cc(C(=O)Nc2ccccc2Cl)c(-c2ccc(F)cc2)n1,i,i,i,i,
CC(C)n1c(O)c(C=NCc2cccnc2)c(=O)[nH]c1=S,i,4.9,i,i,MsrA conf=5.2
O=C(O)c1cccc(NC(=O)N2C[C@H]3C[C@@H](C2)c2cccc(=O)n2C3)c1,i,i,i,8.9,MsrA act confirm=i
COc1cc2c(cc1O)CC1c3c(cc(O)c(OC)c3-2)CCN1C (stereo not drawn),i,9.7,i,i,MsrA conf=9.5
O=c1c2ccccc2[se]n1-c1ccccc1,i,i,i,20,
C/C(=N\NC(=O)c1ccccc1O)c1c(O)n(Cc2ccccc2)c(=O)[nH]c1=O,i,i,86,i,
Cc1ccc(-[n+]2c(Cc3nn(-c4ccccc4)c(C)[n+]3-c3ccc(C)cc3)nn(-c3ccccc3)c2C)cc1,i,i,i,i,
COc1ccc(C=O)cc1,nt,nt,nt,i,
C[n+]1c2ccccc2nc2ccc(NCCO)cc21,i,i,i,59,MsrA act confirm=51
CN(C)c1ccc(C(=O)c2ccc(N(C)C)cc2)cc1,i,5.0,i,i,MsrA conf=i
COc1ccccc1Sc1ccccc1CC(C)N (stereo not drawn),i,i,i,i,
CNc1ccc2nc3ccccc3[n+](C)c2c1,i,i,i,92,MsrA act confirm=74
Cc1onc(-c2c(Cl)cccc2Cl)c1C(=O)Nc1ccc2c(C(F)(F)F)cc(=O)oc2c1,i,i,i,i,
CNC(=S)N1CCN(CCN=Cc2c(O)n(-c3ccc(C)cc3)c(=S)[nH]c2=O)CC1,i,4.7,i,i,MsrA conf=i
N#CC(C#N)=NNc1ccc(S(N)(=O)=O)cc1,i,i,67,i,
CN(C)c1ccc(/C=C2\C(=O)NC(=O)N(Cc3ccc(F)cc3)C2=O)cc1,i,4.9,i,i,MsrA conf=4.6
c1ccc(Cn2ccnc2)cc1,i,i,i,i,
CCOC(=O)c1c(N)n(CCCOC(=O)c2ccco2)c2nc3ccccc3nc12,i,i,i,11,MsrA act confirm=i
c1ccc(CNC2CCCCCCC2)cc1 (tested in a mixture with another compound),i,i,i,i,
O=C1NC(=O)N(c2ccccc2)C(=O)/C1=C/C=C/c1ccco1,i,i,i,i,
COC(=O)C1=C(c2ccc(S(C)(=O)=O)cc2)C[C@@H]2CC[C@H]1N2C,i,i,i,i,
SMILES,HGIII-sPLA2 inh,MsrA inhibitor,rCAG RNA binder,MsrA act,others
c1ccc2[nH]c(CCNC3CCCCC3)nc2c1,i,i,i,7.8,MsrA act confirm=i
O=C1NC(=O)N(c2ccc(Cl)cc2)C(=O)/C1=C\c1ccc(Sc2nc3ccccc3[nH]2)o1,i,i,49,i,
CC(C)c1ccc(-n2c(O)c(C=NC(CCS(C)=O)C(=O)O)c(=O)[nH]c2=S)cc1 (stereo not drawn),i,5.1,i,i,MsrA conf=i
COc1cc2c(cc1OC)-c1c(OC)c(OC)cc3c1[C@H](C2)N(C)CC3,i,i,i,i,
CCCCn1c(O)c(/C=N/N2CCCCC2c2cccnc2)c(=O)[nH]c1=S (stereo not drawn),i,i,i,i,
COc1ccc(CN2C(=O)NC(=O)/C(=C\c3cccc(OC)c3OC)C2=O)cc1,i,i,i,i,
CN1CC[C@@]2(C)c3cc(O)ccc3N(C)C2O1 (stereo partly drawn),nt,nt,nt,i,
O=C1C(=O)c2ccccc2-c2ccccc21,i,i,i,49,
Cc1c(C(c2ccc(F)cc2)c2c(O)c3ccccc3oc2=O)c(=O)n(-c2ccccc2)n1C (stereo not drawn),i,i,i,i,
CSCCC(NC(=O)CCC(=O)OC1CC[C@H]2[C@@H]3CC[C@H]4CC(=O)CC[C@]4(C)[C@H]3CC[C@]12C)C(=O)O (stereo partly drawn),i,i,i,i,
COc1ccc(N2C(=O)/C(=C/c3ccc(C)o3)C(=O)NC2=S)cc1,i,i,i,i,
Cc1ccccc1-n1c(O)c(/C=N/Nc2nc3c(c(=O)n(C)c(=O)n3C)n2C)c(=O)[nH]c1=S,i,i,i,i,
N#CCCn1cc(C(=O)Nc2ccccc2Br)c(-c2ccc([N+](=O)[O-])cc2)n1,i,47,i,i,MsrA conf=i
O=C1C(=O)c2cccc3cccc1c23,i,i,i,i,
CN1CCN(Cc2ccccc2Sc2ccccc2)CC1,i,i,i,i,
CCOC(=O)c1c(C=O)c2ccccc2n1Cc1ccccc1,i,4.9,i,i,MsrA conf=5.0
O=C(NN=Cc1ccc(N(CCCl)CCCl)cc1)c1cccnc1,i,5.2,i,i,MsrA conf=i
C[C@]12CC[C@@H](O)C[C@@H]1CC[C@@H]1[C@@H]2CC[C@]2(C)C(=O)[C@H](O)C[C@@H]12,nt,nt,nt,19,MsrA act confirm=i
C=C1C(=O)[C@@]23C[C@H]4[C@@H]5[C@@]6(C)CCC[C@@]57[C@@H]2[C@@H](O)[C@@H]1C[C@H]3[C@H]7N4C6,i,i,i,26,MsrA act confirm=17
Cc1cccc(N2C(=O)/C(=C/c3ccc(CN(CCC#N)S(C)(=O)=O)o3)C(=O)NC2=S)c1,i,i,66,i,
Cc1cc(N(CCCl)CCCl)ccc1/C=N/NC(=O)c1ccco1,i,4.8,i,i,MsrA conf=i
C=CCn1c(O)c(/C=N/N2CCCCC2c2cccnc2)c(=O)[nH]c1=S (stereo not drawn),i,5.8,i,i,MsrA conf=i
COc1cc(N2CCOCC2)ccc1/C=C1\C(=O)NC(=O)N(Cc2ccc3c(c2)OCO3)C1=O,i,6.2,i,i,MsrA conf=i
O=C1c2cccc3cccc(c23)C(=O)N1/N=C/c1c(O)n(-c2ccccc2)c(=O)[nH]c1=O,i,5.1,i,i,MsrA conf=i
O=c1[nH]c(=S)n(CCC2=CCCCC2)c(O)c1C=NCCCn1ccnc1,i,i,i,i,
SMILES,HGIII-sPLA2 inh,MsrA inhibitor,rCAG RNA binder,MsrA act,others
Cc1nc2c(=O)n(C)c(=O)nc-2n(C)n1,i,i,i,18,MsrA act confirm=13
CCn1nc(-c2ccccc2)nc2c(=O)n(C)c(=O)nc1-2,nt,nt,nt,37,
Cn1c(O)c(C=Nc2ccc(Cl)cc2)c(=O)n(C)c1=O,i,i,i,i,
COc1ccc(CN2C(=O)CC(=O)NC2=O)cc1,i,i,i,i,
CC12CC[C@H]3[C@@H](CCC4(O)C[C@H](O)CCC34/C=N/NC(=O)c3ccccc3[N+](=O)[O-])C1(O)CCC2C1=CC(=O)OC1 (stereo partly drawn),i,i,i,i,
O=c1[nH]c(O)c(C=NC2CCCCC2)c(=O)[nH]1,i,i,i,i,
O=C(CCc1ccc(O)cc1)N1C[C@H]2C[C@@H](C1)c1cccc(=O)n1C2,i,i,i,i,
Cc1ccc(CNCCc2ccc(F)cc2)s1,i,i,i,i,
Cc1ccc(N2C(=O)NC(=O)/C(=C\C=C\c3ccco3)C2=O)cc1,i,i,i,i,
CN(C)c1ccccc1,i,i,i,i,
